This passage reports Percent Effect results from ChEMBL document CHEMBL3988442, “University of Dundee, Small-Polar-MMV Screening Library” (2021).

The first test deals with Trypanosoma cruzi. In words: Trypanosoma cruzi phosphomannomutase and mannose-1-phosphate guanylyltransferase assay. Format: functional. The settings on record: 10 µM. Also noted: scale not given: direction of the effect not stated beside the values.
For `Cc1cnn(CCNCC(O)COc2ccc(C#N)cc2)c1` (centres undefined), the Percent Effect was determined as 1.42%.

For the molecule `O=C(CCc1nccs1)N1CCN(c2cccnn2)CC1`, the Percent Effect worked out at 2.84%.

Turning to `CC(O)CN(CC(=O)NC(=O)NCC(F)(F)F)c1ccccc1` (centres undefined), the Percent Effect was -3.82%.

With `Cn1nccc1C(=O)N1CCOC(Cc2cccc(C(F)(F)F)c2)C1` (centres undefined), the Percent Effect was -3.99%.

Turning to `COC(=O)C(C)(C)NC(=O)C1CC(=O)N(C)C1` (centres undefined), the Percent Effect was 2.78%.

A further test addresses T1, Arginase-2, mitochondrial (Homo sapiens) (UniProt P78540).
T1 sequence (whole entry): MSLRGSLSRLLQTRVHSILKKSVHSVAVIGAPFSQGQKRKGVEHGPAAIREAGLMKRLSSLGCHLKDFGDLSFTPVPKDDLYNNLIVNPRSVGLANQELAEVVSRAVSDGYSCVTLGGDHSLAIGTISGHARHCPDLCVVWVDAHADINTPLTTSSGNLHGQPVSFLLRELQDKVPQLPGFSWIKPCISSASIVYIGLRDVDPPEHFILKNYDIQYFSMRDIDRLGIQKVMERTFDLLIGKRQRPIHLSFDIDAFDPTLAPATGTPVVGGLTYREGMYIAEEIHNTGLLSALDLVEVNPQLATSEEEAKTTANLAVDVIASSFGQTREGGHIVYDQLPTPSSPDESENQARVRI
In words: in vitro enzyme assay to detect the production of urea directly proportional to the activity of Arginase II. The settings on record: 33.3 µM. Also noted: scale not given: in the data most compounds retested in dose-response had high values. Format: functional.
Take `O=C(c1cnccn1)N1CCN(Cc2ccncc2)c2ncccc2C1`: the Percent Effect is -20.2%.

As for `CS(=O)(=O)N1CCCCCC1C1CCN(c2ncccn2)CC1` (centres undefined), the Percent Effect is -1.92%.

In the case of `Cc1noc([C@@H]2CC[C@@H]3[C@@H](CCN3S(=O)(=O)c3cccnc3)O2)n1`, the Percent Effect is 1.67%.

On to `COc1ccc(-c2noc(C(=O)NCCN3CCCCC3)n2)cc1OC`, for which the Percent Effect is -18.8%.

On to `CNC(=O)[C@H]1C[C@H]2OCC[C@H]2N(Cc2ccc(C)o2)C1`, for which the Percent Effect was -4.52%.

For the molecule `N#Cc1ccc(F)c(CN2CCCC2Cn2cccn2)c1` (centres undefined), the Percent Effect was -0.554%.

Regarding `CC(C)CN1CCC(c2nc3c([nH]2)CC(C)(C)CNC3=O)C1` (centres undefined), the Percent Effect is 16.2%.

As to `CSc1cc2c(cc1NC(=O)NCC(C)(C)C(N)=O)OCCO2`, the Percent Effect is -28.8%.

Turning to `CC(C)C1CN(C(=O)c2ccc(C(N)=O)cc2)CCS1` (centres undefined), the Percent Effect was -4.14%.

As to `Cc1ccc(-c2cc(CNC(=O)N3CCOC(C)C3)on2)cc1` (centres undefined), the Percent Effect came to 3.88%.

As to `Cn1cc(N2CC3(CCN(Cc4cccs4)CC3)OCC2=O)cn1`, the Percent Effect came to 3.19%.

As to `CCc1noc(C2CCN(C(=O)CCn3nc(C)cc3C)CC2)n1`, the Percent Effect was -5.52%.

Turning to `NC(=O)COc1cccc(C(=O)N2CCCC(n3ccnc3)C2)c1` (centres undefined), the Percent Effect was 0.554%.

For `CCCc1cc(C(=O)N(C)Cc2cccc3ncccc23)n(C)n1`, the Percent Effect is -19.3%.

On to `CCOCC1CN(Cc2ccoc2)Cc2nn(CC3CC3)cc21` (centres undefined), for which the Percent Effect worked out at 0%.

For the molecule `Cn1nc(C2CCCN(Cc3ccsc3)C2)c2nccnc21` (centres undefined), the Percent Effect was -0.696%.

In the case of `CCS(=O)(=O)N1CCOC2(CCCN(c3ccc(C)nn3)C2)C1` (centres undefined), the Percent Effect was -48.9%.

`CCN(CCC(F)(F)F)C(=O)Nc1cccc(N2CCOCC2)c1`: the Percent Effect was -2.38%.

Turning to `Cc1nn(C)cc1CN1CCC(C2Nc3ccccc3S(=O)(=O)N2)CC1` (centres undefined), the Percent Effect worked out at 0.232%.

Take `COCCCNC(=O)CN1CCCC1c1c(C)nn(C)c1Cl` (centres undefined): the Percent Effect amounted to 2.37%.

Turning to `Cc1ccccc1CN1CCN(CC(=O)Nc2cccnc2)CC1`, the Percent Effect came to 3.58%.

Turning to `CS(=O)(=O)N1CCOCC2(CN(Cc3ccsc3)CCO2)C1` (centres undefined), the Percent Effect is -4.39%.

As for `c1cncc(COCc2nnc3n2CCN(Cc2ccoc2)C3)c1`, the Percent Effect is -8.28%.

As to `CCN1C(=O)CCC12CCCN(Cc1nccs1)CC2` (centres undefined), the Percent Effect is -0.699%.

`O=C(Nc1cnn(CCN2CCOCC2)c1)c1cc(F)ccc1F`: the Percent Effect was 1.53%.

`O=C(N[C@@H]1CN(Cc2ccc3c(c2)OCO3)[C@@H]2CCCO[C@@H]21)C1CC1`: the Percent Effect was -55%.

Regarding `Cc1noc(Cl)c1CCC(=O)N1CCC(CC(N)=O)CC1`, the Percent Effect was -3.96%.

As to `c1ncn(CC2CCCCN2Cc2noc(C3CC3)n2)n1` (centres undefined), the Percent Effect is -1.92%.

For `Cc1ccc(CNS(=O)(=O)CC2=NC(=O)n3cccc3C2=O)cc1`, the Percent Effect is -4.4%.

For the molecule `Cn1cc(CN2CCn3cc(CNC(=O)C4CCC4)nc3C2)cn1`, the Percent Effect is -31%.

For `CCNC(c1cccnc1)c1cc(C)cc(C)c1` (centres undefined), the Percent Effect was -4.52%.

For the molecule `Cc1nc(N2CC[C@@H](NC(=O)c3cnccn3)[C@H](O)C2)c2ccsc2n1`, the Percent Effect came to 3.33%.

On to `CC(C)C(C(=O)N1CCN(Cc2ccncc2)CC1)n1cncn1` (centres undefined), for which the Percent Effect is -11%.

For `CC1c2ncc(Cn3cncn3)n2CCN1C(=O)C1CCOCC1` (centres undefined), the Percent Effect was -56.5%.

Take `Cc1cnn(CCNCC(O)COc2ccc(C#N)cc2)c1` (centres undefined): the Percent Effect was found to be 2.28%.

For `O=C(CCc1nccs1)N1CCN(c2cccnn2)CC1`, the Percent Effect was -0.21%.

In the case of `CC(O)CN(CC(=O)NC(=O)NCC(F)(F)F)c1ccccc1` (centres undefined), the Percent Effect is 1.9%.

For the molecule `Cn1nccc1C(=O)N1CCOC(Cc2cccc(C(F)(F)F)c2)C1` (centres undefined), the Percent Effect was -0.521%.

With `COC(=O)C(C)(C)NC(=O)C1CC(=O)N(C)C1` (centres undefined), the Percent Effect was -0.798%.
